Screening results from PubChem BioAssay.
LGR2 inh: blocks bursicon-induced cAMP signaling via Drosophila LGR2; HEK293 LGR2, CRE-luciferase, bursicon-stimulated, 4 h; inhibition, % at 9.99 µM; 0.35% of 380,000 active; AID 720647;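 active = drop in luminescence signal, shown as inhibition above about 50% in the replicate tests, limit read from the data, passing the limit was not always enough; inconclusive = probably only some replicates passing the limit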;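 note: agonist challenge used bursicon conditioned medium at about half maximal strength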
EBV LMP1 NFkB: Epstein-Barr LMP1 NF-kappaB reporter inhibition. 0.69% of 350,000 active. LMP1-induced NF-kappaB luciferase reporter cells, luminescence. inhibition, % at 12.5 µM. AID 504558; in the data active = inhibition above about 41%; inconclusive = no clear call, values can overlap the other calls;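 note: 0% = neutral control wells and 100% = reference inhibitor control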
TWEAK Fn14 block: inhibitors of TWEAK-Fn14 interaction signaling; 2% of 360,000 active; inhibition, % at 10 µM; TWEAK-stimulated Fn14 reporter cells, luciferase luminescence, 8 h; in the data active = inhibition above about 50%
MITF act: increases MITF-driven TRPM1 promoter luciferase signal; SK-MEL-5 TRPM1-promoter luciferase, 24 h; % of positive control, neutral wells = 0; activation, % at 12.5 µM; 0.75% of 300,000 active;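 active = mean activation of at least 80% with every replicate also reaching 80%; inconclusive = mean reaches 80% but some replicate falls short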;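 note: 0% = neutral control wells and 100% = parthenolide positive control wells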
TRPM1 prom inh: reduces MITF-dependent TRPM1 promoter luciferase signal; 0.83% of 330,000 active; AID 488899; SK-MEL-5 TRPM1 promoter luciferase, 24 h; inhibition, % at 12.5 µM;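 active = mean inhibition across replicates of 60% or more, whatever share of single replicates reaches that level; inconclusive = some that reach 60%, reason not given; inactive = mean inhibition across replicates below 60%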
TROY signal inh: TROY signaling inhibition | Q293 LMP1-TROYcd NF-kB luciferase reporter, 4 h | inhibition, % at 10 µM | 0.98% of 360,000 active | AID 1347056;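 active = compounds whose plate-normalised and pattern-corrected inhibition of the luciferase reporter signal at the single screening dose is 50% or more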
* hit, by the source's call; ? = inconclusive; / = not tested or not shown; ! = a repeat was not active. Most compounds without a hit are left out; they make up all but 3% or so of the library.

SMILES	LGR2 inh	EBV LMP1 NFkB	TWEAK Fn14 block	MITF act	TRPM1 prom inh	TROY signal inh
COc1ccccc1CCC(=O)Nc1nc2ccccc2[nH]1	/	20.5	50.0*	79.7	-75.7	-48.8
COc1ccc(-n2c(=S)[nH]c3cc(C(=O)Nc4ccc(C)c(F)c4)ccc3c2=O)c(OC)c1	15.9	-4.4	54.1*	-17.7	20.5	29.7
CCCNC(=O)N1CC2(CN(C(=O)C3CCC3)C2)c2c([nH]c3cc(OC)ccc23)[C@@H]1CO	-16.6	/	/	/	/	/
COc1ccc2cc(CCOC3CCCCO3)ncc2c1 (centres undefined)	26.0	14.9	60.3*	16.6	-13.3	9.4
C=C1CCC[C@]2(C)C[C@H]3OC(=O)C(CNC(C)(CO)CO)[C@H]3CC12 (some centres undefined)	22.9	13.6	46.2	-41.4	42.3	-2.9
COC(=O)[C@H](CC(C)C)NC(=O)Nc1ccc2c(c1)OCCO2	-9.7	7.4	66.2*	-4.3	4.3	32.3
CCc1ccc(NC2=CC(=O)C(=O)c3ccccc32)cc1	-66.1	-28.9	19.4	-103.3	103.5*	40.0
O=C(NCc1cccc(Cl)c1)c1cccc2c(-c3cccnc3)coc12	5.4	/	90.0*	/	/	55.8*
COc1ccc(N(C(=O)c2ccncc2)S(=O)(=O)c2ccc3c4c(cccc24)C(=O)N3C)cc1	71.8*	-1.1	33.9	-18.3	22.7	63.9*
CCN(CC)CCNC(=O)c1c(O)c2cc(OC)c(OC)cc2[nH]c1=O	/	55.3*	-17.9	-1.3	2.3	-28.9
COc1ccc(-c2noc(-c3ccoc3C)n2)cc1	/	-33.9	-18.9	58.0	-55.9	-31.8
C[C@H](CO)N1C[C@H](C)[C@H](CN(C)S(=O)(=O)c2ccccc2)OCCCC[C@H](C)Oc2ccc(NS(=O)(=O)c3cccs3)cc2C1=O	-15.9	/	/	/	/	/
CN(C)CCC(c1ccccc1)c1ccccn1 (centres undefined)	4.7	56.4*!	1.8	11.4	-11.0	0.4
O=C(CSc1nc2ccccc2s1)Nc1ccc(N2CCOCC2)c(Cl)c1	7.5	19.0	37.7	-0.6	6.5	27.7
O=C(c1ccccn1)N1C[C@@H]2[C@H](c3ccccc31)[C@H](CO)N2C(=O)c1ccccn1	-6.3	/	/	/	/	/
O=[N+]([O-])c1ccc(S(=O)Cc2ccccc2)c([N+](=O)[O-])c1 (centres undefined)	60.1*	28.6	42.2	-96.8	97.0*	74.2*
CN1CCN(C(=O)C[C@H]2C[C@H]3c4cc(NC(=O)NC5CCCC5)ccc4O[C@H]3[C@H](CO)O2)CC1	-12.7	/	/	/	/	/
COc1cccc(NC(=O)Nc2cc(C)ccc2F)c1	-25.9	-8.7	0.0	/	-53.6	-65.9
CCCN1C/C(=C/c2cccc([N+](=O)[O-])c2)C(=O)/C(=C/c2cccc([N+](=O)[O-])c2)C1	44.8	88.0*	7.4	-99.7	100.2*	1.9
CN1/C(=C/C=N/NC(=O)c2ccc([N+](=O)[O-])cc2)C(C)(C)c2ccccc21	5.8	-0.9	-1.9	11.7	-13.6	1.5
Cc1cc(NCCCCCCCNc2cc(C)nc3cc([N+](=O)[O-])ccc23)c2ccc([N+](=O)[O-])cc2n1	13.2	78.6*	77.0*	-63.5	?	33.6
CC(=O)N1N=C(c2ccco2)CC1c1ccco1 (centres undefined)	-9.5	4.0	-0.7	/	5.0	12.3
Cc1cc(-c2ccc(N3CCOCC3)cc2)nc2ccccc12	-59.0	-23.5	-29.4	34.9	-28.5	-41.4
COc1ccc(Br)c(C(=O)Nc2nc3ccccc3[nH]2)c1	-70.7	-25.0	-0.9	92.1*	-86.5	-27.9
COc1ccc(CN(C(=O)c2ccco2)c2ccc(Br)cc2)cc1OC	/	4.5	-12.1	10.0	-2.6	-2.2
SMILES	LGR2 inh	EBV LMP1 NFkB	TWEAK Fn14 block	MITF act	TRPM1 prom inh	TROY signal inh
C[C@H](O)C#Cc1cnc2c(c1)C(=O)N([C@@H](C)CO)C[C@@H](C)[C@@H](CN(C)C(=O)c1ccc(F)cc1)O2	-7.3	/	/	/	/	/
Clc1ccc(-c2nnc(-c3ccccc3)o2)c(Cl)c1	/	2.6	63.5*	/	-13.4	18.6
COc1ccccc1NCC(O)COc1ccc(C(C)(C)C)cc1 (centres undefined)	0.0	2.1	-24.7	22.3	-23.2	-26.8
COCCc1nc2ccc(C(=O)N3CCCCC3COC)cc2o1 (centres undefined)	-2.7	5.0	5.7	7.8	-3.5	-9.0
COc1ccc(Cc2nc(-c3ccncc3)no2)cc1	-10.3	-3.5	35.8	12.0	-13.7	50.1*
CC(=O)c1cccc(NC(=O)c2cccc3c(-c4cccnc4)coc23)c1	27.4	/	58.0*	/	/	33.6
CN1CCN(C2=C(NS(=O)(=O)c3cccs3)C(=O)c3ccccc3C2=O)CC1	-16.7	-11.3	-14.2	-76.6	76.6*	-32.2
COCC(=O)Nc1ccc2c(c1)[C@H]1C[C@@H](CC(=O)NCc3ccccn3)O[C@H](CO)[C@H]1O2	7.4	/	/	/	/	/
COc1ccc(NC(=O)C2Cc3ccccc3O/C2=N\O)cc1 (centres undefined)	-28.4	-10.1	-8.3	86.1*	-82.1	-23.4
COc1ccc(N2CCN(c3cnc4ccccc4n3)CC2)cc1	-110.3	-25.3	-30.7	96.6*	-95.9	-21.8
CC1(C)Cc2c(C#N)c(SCCOc3ccccc3)nc(N3CCOCC3)c2CO1	/	-6.0	52.9*	1.9	-0.2	-2.9
O=C(CCl)Nc1cccc(S(=O)(=O)N2CCCCCC2)c1	-0.1	-36.1	16.7	-75.5	75.4*	3.3
CCn1cc(Br)c(C(=O)Nc2sc3c(c2C(N)=O)CCCC3)n1	/	-9.6	-37.3	23.0	-21.3	-31.4
COc1ccccc1NC(=O)/C(=C\c1cccnc1)NC(=O)c1ccc(C)cc1	3.8	16.7	61.0*	-0.6	-2.3	4.2
CCOc1ccc(C(C)=O)cc1COc1cccnc1[N+](=O)[O-]	14.2	50.8*	39.2	-19.8	17.1	60.2*
COc1cc(CNCCN2CCOCC2)ccc1OCc1ccccc1Cl	0.6	-4.0	101.1*	7.7	-8.5	/
CO[C@@H]1CN(C)C(=O)c2ccc(NC(=O)C3CCOCC3)cc2OC[C@H](C)N(C)C[C@@H]1C	16.8	/	/	/	/	/
O=C(NC1CCCC1)N1CC2(C1)[C@@H](c1ccccc1)[C@@H](CO)N2S(=O)(=O)Cc1ccccc1	4.9	/	/	/	/	/
COc1ccc(-c2nsc3c(N4CCCC4)ncnc23)cc1	/	25.0	94.6*	-26.1	25.0	65.9*
CC(C)(C)C1CCC(OC(=O)c2cncc(Br)c2)CC1 (centres undefined)	8.5	-36.2	74.3*	23.2	-21.3	70.6*
COc1ccc(NC(=O)Nc2ccc(F)c(F)c2)c(OC)c1	16.8	66.9*	-20.5	-71.4	74.0*	-30.1
COc1ccc(CN(C)C[C@@H]2Oc3ccc(NC(=O)C4CCCCC4)cc3CC(=O)N([C@H](C)CO)C[C@@H]2C)cc1	4.1	/	/	/	/	/
COc1cc2cnc(CCO[C@H]3CCCCO3)cc2cc1OC	-13.6	6.0	31.1	10.4	-10.7	52.1*
